Yeast superoxide: lowers age-related superoxide in aged yeast cells; S. cerevisiae aged cells, superoxide DHE fluorescence; active compounds read low; AID 2690; superoxide response (% of plate mean), % at 10 µM; actives 0.18% (n = 330,000);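 active means superoxide response under a set limit, about three screen SD below normal, cut at about 65% in these data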;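 further: yeast aged for seven days with compound at 30 °C before DHE staining; 100% = average MFI of all compound-treated wells on the plate with controls excluded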
V-ATPase pHluor: yeast V-ATPase proton transport regulation by pHLuorin; S. cerevisiae, pHLuorin cytosolic pH fluorescence; response, % at 10 µM; actives 0.37% (n = 350,000); AID 504577; in the data active means response mostly above about 7.3%, no sharp cut-off; inactive means mostly below about 5.4%; further: actives read high
pCIP destab: p/CIP protein destabilization; Q05BA5; F442A p/CIP-EGFP cells, EGFP fluorescence, 16 h; decrease of EGFP signal, % at 10 µM; actives 0.01% (n = 290,000); AID 1984;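 active means EGFP signal decrease of at least 30% at 10 µM or well 3 SD below plate mean, unless failing retest; inactive means the rest, including hits failing retest or dose response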
HSV replic up: increases HSV replication in cells; HSV replication augmentation in cells, fold increase; maximum fold increase; actives 0.005% (n = 220,000); AID 1956; in the data active means maximum fold increase above about 1.5; tested in PC3 cells
H9c2 protect: protects H9c2 cardiomyocytes from peroxide injury. H2O2 injury protection, ATPLite, 2 h. protection from H2O2 cell death, % at 20 µM. actives 0.63% (n = 360,000). AID 588492;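 active means compounds giving at least 50% protection of heart cells from peroxide-induced death in the single-dose screen, raw or plate-pattern-corrected value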;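 further: 0% = DMSO wells with peroxide and 100% = DMSO wells without peroxide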
beta cell repl: MIN6 beta-cell proliferation induction | MIN6 cells proliferation, ATPlite luminescence, 48 h; cells starved in 0.2% serum; 100% = growth in 10% serum | proliferation, % at 10 µM | actives 0.29% (n = 330,000);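 active means compounds whose signal lies at least 3.5 SD above the mean of all wells on their plate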;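 further: 0% = DMSO-treated cells in low-serum medium and 100% = 10% serum control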
Superoxide pick: confirmation of caloric restriction mimetics inhibiting yeast age-related superoxide; shares compounds with Yeast superoxide; S. cerevisiae aging, superoxide DHE fluorescence; active compounds read low; superoxide response (% of plate), % at 10 µM; actives 1% (n = 850); AID 434994;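 active means superoxide signal below 65% of the plate average of sample wells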;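 further: cells aged with compound for 7 days at 30 degrees C before staining; 100% equals mean DHE fluorescence of all compound wells on the plate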
DHE counter: counter-screen for compounds affecting DHE oxidation and fluorescence in yeast; shares compounds with Yeast superoxide; S. cerevisiae BY4741, flow cytometry; active compounds read low; fluorescence response, % at 10 µM; 850 tested, under 10 active;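 active means fluorescence response below 15%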;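 further: percent of the mean fluorescence averaged over all compound wells on the plate; lower means stronger quenching of DHE signal or ROS scavenging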
* hit, by the source's call; i = inactive; / = no result shown. Rows were chosen to be rich in hits. Some 1.4% of all compounds tested hit in one or more screens of this group.

SMILES	Yeast superoxide	V-ATPase pHluor	pCIP destab	HSV replic up	H9c2 protect	beta cell repl	Superoxide pick	DHE counter
CC(=O)Nc1ccc(Nc2nnc(-c3ccc(C)c(S(=O)(=O)NCC4CCCO4)c3)c3ccccc23)cc1 (configuration not stated)	86	-1	-2	i	8	0	107	104
CC(=O)c1cccc(OCC(=O)c2cc(C)n(-c3cc(C)on3)c2C)c1	102	2	-7	i	-34	-4	/	/
O=C(Cn1c(=O)oc2cc(S(=O)(=O)N3CCCC3)ccc21)Nc1ccccn1	/	/	/	/	4	/	/	/
CCOc1ncccc1C(=O)N1CCN(c2cc(Cl)ccc2C)CC1	106	-5	2	i	-4	0	90	112
CCN(CC)Cc1cc(NC2=NS(=O)(=O)c3ccccc32)ccc1OC(=O)c1ccccc1	63*	-2	3	i	15	0	103	109
CNC(=O)c1ccc(Nc2nnc(-c3ccc(C)c(S(=O)(=O)NCC4CCCO4)c3)c3ccccc23)cc1 (configuration not stated)	103	1	-1	i	17	-1	110	114
COc1ccc(CNC(=O)COC(=O)CCOc2ccccc2)cc1	99	1	2	i	2	0	/	/
O=C(CSc1nnc(-c2ccccc2)o1)NC1CCCCC1	95	1	-8	i	6	-2	/	/
CCOc1ccc(C(=O)N2CCN(c3ccccc3)CC2)cc1	97	-1	-3	i	7	-2	96	95
O=C(Nc1nncs1)C1CC(=O)N(CCc2ccc(F)cc2)C1 (configuration not stated)	102	-2	-7	/	2	1	/	/
CCCOC(=O)CSc1nnc(-c2cc(OC)c(OC)c(OC)c2)o1	92	-2	-3	i	14	-5	98	112
CC(C)CNc1ncnc2[nH]ncc12	/	5	/	/	4	/	/	/
CCN(CC)C(=O)c1cccc2nc3ccccc3nc12	81	5	-1	i	-4	2	/	/
CC(O)C1CCC2C3CCC4CC(O)CCC4(C)C3C(=O)CC12C (configuration not stated)	/	0	/	/	-3	/	/	/
Cn1c(=O)n(C)c2cc(N3CCCCC3)c(NC(=O)c3ccccc3)cc21	111	0	-3	/	13	-4	/	/
O=c1c2ccc(Cl)cc2nc(-c2ccc([N+](=O)[O-])cc2)n1O	54*	3	4	i	4	-6	87	90
CCCCOC(=O)CSc1nnc(-c2ccc(Cl)cc2Cl)o1	105	0	0	i	-6	0	/	/
Cc1ccc(S(=O)(=O)N2CCN(c3ccccc3)CC2)cc1	110	3	-6	/	-5	-4	/	/
COc1cc(SC)ccc1C(=O)N1CCN(c2ccccc2)CC1	94	1	-8	i	0	-3	102	99
O=C1C(=O)N(C/C=C/c2ccccc2)c2ccccc21	100	-3	-4	/	-7	-6	/	/
CSc1nnc(-c2ccc([N+](=O)[O-])cc2)o1	94	1	-17	i	5	-3	/	/
COc1cccc(/C=C/C(=O)Nc2ccccc2N2CCOCC2)c1	91	-1	24	i	0	-2	/	/
CN(Cc1ccccc1F)c1nc(-c2cccnc2)nc2ccccc12	100	-2	0	/	-19	0	/	/
CC(C)c1ccc(NC(=O)C2(C)Cc3c(-c4ccc5c(c4)OCO5)ccnc3O2)cc1 (configuration not stated)	/	/	/	/	-7	/	/	/
CCSc1ncc(Cl)c(C(=O)Nc2ccccc2Cl)n1	93	2	8	/	6	0	108	101
O=C1NC(c2cccc3ccccc23)Nc2ccccc21 (configuration not stated)	/	0	/	/	-4	/	/	/
COc1cccc(NC(=O)CSc2nnc(-c3cccc(OC(C)C)c3)n2N)c1	90	1	-1	i	-7	-3	i	101
O=C1C=C(C#Cc2ccc(Oc3ccccc3)cc2)C[C@@H](c2ccc(F)cc2)C1	/	-1	/	/	-29	/	/	/

High-throughput results from PubChem BioAssay.
